JMJD2A Tudor – qHTS Assay for Inhibitors of JMJD2A-Tudor Domain | Lysine-specific demethylase 4A (Homo sapiens), O75164 | AlphaScreen JMJD2A-Tudor / H3K4me3 peptide binding | Potency, µM (titrated, usually from 114 µM), most hits filed as inhibitors | hit rate 4.4% among 390,000; note: nearly all actives have a fitted effect of over 50% in size
TDP1 block – qHTS Assay for Inhibitors of Tyrosyl-DNA Phosphodiesterase (TDP1); Tyrosyl-DNA phosphodiesterase 1 (Homo sapiens), Q9NUW8; recombinant TDP1, AlphaScreen DNA substrate cleavage; Potency, µM (doses to about 130 µM), hits mostly inhibitors; hit rate 0.28% among 350,000; note: nearly all actives have a fitted effect of over 40% in size
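Compounds were preincubated with Tdp1 (1 nM final) for 15 min at room temperature before substrate (15 nM final) started a 5 min reaction; beads (10 ug/ml final) were then added for 10 min before AlphaScreen detection.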
HP1b binding inh – HTS for Inhibitors of HP1-beta Chromodomain Interactions with Methylated Histone Tails. Chromobox protein homolog 1 (Homo sapiens), P83916. AlphaScreen HP1-beta / biotin-H3K9me3 peptide binding. Potency, µM (highest dose often 114 µM), actives largely listed as inhibitors. hit rate 0.56% among 390,000; note: nearly all actives have a fitted effect of over 70% in size
Target sequence (P83916 whole entry, looked up): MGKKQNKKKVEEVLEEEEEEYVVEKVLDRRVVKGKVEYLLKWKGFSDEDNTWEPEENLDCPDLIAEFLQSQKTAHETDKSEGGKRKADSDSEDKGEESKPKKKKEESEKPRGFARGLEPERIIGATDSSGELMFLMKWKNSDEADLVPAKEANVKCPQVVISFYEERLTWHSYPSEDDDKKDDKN
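HP1-beta protein (50 nM final) preincubated 30 min at room temperature with biotinylated H3(1-18)K9me3 peptide (50 nM) in PBS pH 7.4, 0.01% Tween-20, then compound added for 30 min. AlphaScreen streptavidin donor/nickel chelate acceptor beads (10 ug/mL final), 30 min dark, luminescence read.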
BAZ2B inh – qHTS Assay for Inhibitors of BAZ2B; Bromodomain adjacent to zinc finger domain protein 2B (Homo sapiens), Q9UIF8; AlphaScreen BAZ2B-H3K14Ac peptide displacement; Potency, µM (titrated, usually from 114 µM), hits mostly inhibitors; hit rate 4.4% among 360,000; note: nearly all actives have a fitted effect of over 60% in size
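AlphaScreen displacement of biotin-H3(5-23)K14Ac peptide (50 nM final) from BAZ2B (50 nM final) in PBS pH 7.4, 0.01% Tween-20; complex preformed 30 min RT, then compounds (top 110 uM) 30 min RT, beads 20 min dark.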
Sfp inh – qHTS Assay for Inhibitors of Bacillus subtilis Sfp phosphopantetheinyl transferase (PPTase) | 4'-phosphopantetheinyl transferase ffp (Bacillus subtilis), Q9F4F7 | Biochemical Sfp PPTase activity, qHTS | Potency, µM, actives largely listed as inhibitors | hit rate 3.5% among 310,000 | AID 1490, 2009;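 note: the enzyme is Sfp with the accession as filed and its product quenches rhodamine fluorescence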
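Compounds were incubated with enzyme (final 15 nM) for 15 min at room temperature before substrate addition started the reaction. Fluorescence at 525 nm excitation, 598 nm emission was recorded immediately and after 30 minutes.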
G9a block – qHTS Assay for Inhibitors of Histone Lysine Methyltransferase G9a. G9a H3K9 monomethylation, AlphaScreen, 2 h. Potency, µM (highest dose often 102 µM), hits mostly inhibitors. hit rate 8.8% among 350,000. AID 504332, 2011; note: nearly all actives have a fitted effect of over 75% in size
Target sequence (Q96KQ7 913-1193 limits assumed): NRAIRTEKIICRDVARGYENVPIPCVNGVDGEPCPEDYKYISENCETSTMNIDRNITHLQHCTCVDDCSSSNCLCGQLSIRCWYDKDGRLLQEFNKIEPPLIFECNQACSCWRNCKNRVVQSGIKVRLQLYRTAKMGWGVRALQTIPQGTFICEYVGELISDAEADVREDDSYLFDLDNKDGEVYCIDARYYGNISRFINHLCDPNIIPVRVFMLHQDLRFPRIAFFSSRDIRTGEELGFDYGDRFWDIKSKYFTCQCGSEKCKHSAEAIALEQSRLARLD
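Signal arises when biotinylated H3K9 peptide, once monomethylated, bridges streptavidin donor and antibody-captured acceptor beads. Enzyme at 20 nM was preincubated 15 min with test compounds; peptide 500 nM and SAM 20 uM then reacted for 2 h.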
Each line names hits and unclear results; the compound was inactive in the other large screens; ! = not confirmed by another sample. Most compounds without a hit are left out; they make up all but 12% or so of the library. Calls come from the whole dose curve; as a rule, active = well fitted curve in the direction sought with a large enough effect; inconclusive = small, poorly fitted or top-dose-only effect, or another doubt; inactive = no such curve, though single readings can be large; an effect the other way counts as inactive or inconclusive.

CCOC(=O)c1cnc(-n2nc(C)cc2C)nc1Nc1cccc(C(=O)O)c1	JMJD2A Tudor 89µM, G9a block 10µM
Cn1c(=O)c2[nH]c(N3CCN(c4ccccc4)CC3)nc2n(C)c1=O	G9a block inconclusive
C=C1C(=O)C=C2CN(C(=O)c3ccccc3)[C@@](Cc3ccc(OC)cc3)(C(=O)OC)[C@@H]12	Sfp inh 4µM (no result: JMJD2A Tudor, HP1b binding inh, BAZ2B inh, G9a block)
COc1ccc(C(=O)C[N+]2(C)CCOCC2)cc1	JMJD2A Tudor 22µM, BAZ2B inh inconclusive, G9a block 13µM
CC(C)N1C(=O)S/C(=C/c2cccnc2)C1=O	none
CC1CCCCN1C(=O)COC(=O)c1cccc(NS(=O)(=O)c2ccccc2)c1 (stereo unspecified)	G9a block 56.2µM (no result: TDP1 block, Sfp inh)
Oc1ccc2ccccc2c1C=Nc1ccccc1Br	JMJD2A Tudor inconclusive, HP1b binding inh inconclusive, BAZ2B inh inconclusive (no result: G9a block)
Cc1ccc(N=Nc2ccc(N)cc2C)c(S(N)(=O)=O)c1	JMJD2A Tudor 8.91µM, HP1b binding inh inconclusive, BAZ2B inh 50.1µM, Sfp inh inconclusive, G9a block 20µM
COc1cccc(N2CC(C(=O)Nc3nnc(SCC(=O)Nc4cc(C)on4)s3)CC2=O)c1 (stereo unspecified)	none
CS(=O)(=O)c1nc(S(=O)(=O)c2ccc(Cl)cc2)c(NCc2ccccn2)s1	G9a block 40µM
N#C/C(=C\c1ccncc1)c1nc2ccccc2c(=O)[nH]1	BAZ2B inh inconclusive, G9a block 25µM
O=C(Nc1cccc(F)c1)N1CC[C@@]2(CCCN(S(=O)(=O)c3ccccc3)C2)C1	none (no result: JMJD2A Tudor, TDP1 block, HP1b binding inh, BAZ2B inh)
CSc1ccc(S(=O)(=O)NCC(=O)OCC(=O)N2CC(C)CC(C)C2)cc1[N+](=O)[O-] (stereo unspecified)	G9a block 50µM (no result: Sfp inh)
O=C(O)CCCCCN1C(=O)/C(=C/c2cn(-c3ccccc3)nc2-c2cccs2)SC1=S	JMJD2A Tudor 31.6µM, HP1b binding inh inconclusive (no result: TDP1 block, BAZ2B inh, Sfp inh, G9a block)
Nc1nc(C(=O)N2CCOCC2)nn1C(=O)c1ccc(Cl)cc1	G9a block 35µM
COc1ccc(/C=C2\SC(=Nc3ccccc3)NC2=O)cc1	none (no result: JMJD2A Tudor, HP1b binding inh, G9a block)
CN1CC[C@@H]2C(=O)N3CCc4ccc(Br)cc4[C@@H]3C[C@@H]21	none (no result: TDP1 block, BAZ2B inh, Sfp inh, G9a block)
COc1ccc(N2CCN(CC(O)COCc3ccccc3)CC2)cc1 (stereo unspecified)	JMJD2A Tudor inconclusive, BAZ2B inh 56µM, G9a block 40µM
C[C@@H](CN1C2=NC[C@H](C)N2C[C@H]1Cc1ccc(O)cc1)NC(=O)CCC1CCCCC1	none
Cc1cc(SCCC(=O)O)nc2c(C)cccc12	G9a block 79µM
CC(=O)N1c2ccc(S(=O)(=O)N3CCCCC3)cc2CC1C(=O)NCc1ccc(N(C)C)cc1 (stereo unspecified)	JMJD2A Tudor 28.2µM, G9a block 39.8µM
CC(=O)C1=C(c2ccccc2)NC(=O)NC1c1ccccc1 (stereo unspecified)	none (no result: TDP1 block, G9a block)
COc1ccc(-c2c3c(=O)n(C)c(=O)n(C)c3cn2-c2cc(OC)ccc2OC)cc1	JMJD2A Tudor inconclusive, BAZ2B inh inconclusive, G9a block 45µM
Oc1ccc2ccccc2c1Br	G9a block inconclusive
O=C(NC(=S)Nc1ccc(S(=O)(=O)Nc2ccccc2)cc1)C1CC1	G9a block 14µM
COc1ccc(S(=O)(=O)N2CCN(C(=O)CCc3c[nH]c4ccccc34)CC2)cc1	none (no result: Sfp inh)
O=C(c1ccoc1)N1CCC2(CCCN(Cc3ccc(F)c(F)c3)C2)C1 (stereo unspecified)	none
O=c1[nH]cccc1-c1nc2ccccc2n1Cc1cccc(Cl)c1	none (no result: TDP1 block)
C(=C1/CCCC2=C1Nc1ncnn1C2c1ccccc1)/c1ccccc1 (stereo unspecified)	Sfp inh 50.1µM, G9a block 44.7µM (no result: JMJD2A Tudor, HP1b binding inh)
COc1ccc(S(=O)(=O)N2CCCCCC2)cc1NC(=O)CN1C(=O)NC(C)(c2ccccc2)C1=O (stereo unspecified)	G9a block 15.8µM (no result: Sfp inh)
C[C@@H](N)C1CCC(C(=O)Nc2ccncc2)CC1 (stereo partly specified)	G9a block 30µM! (no result: JMJD2A Tudor, HP1b binding inh, BAZ2B inh)
Oc1ccc(-c2n[nH]c(=S)n2-c2ccc3c(c2)OCCO3)cc1	JMJD2A Tudor inconclusive, BAZ2B inh inconclusive, Sfp inh 79µM, G9a block 0.71µM
Cc1cccc(NC(=O)Cn2c(=O)oc3ccccc32)c1	none
COc1ccc(-n2nc(C(=O)NCC(=O)N3CC(C)CC(C)C3)c3ccccc3c2=O)cc1 (stereo unspecified)	none
Cc1ccc(C(=O)CSc2nc3ccccc3c(=O)[nH]2)cc1	G9a block 44.7µM
Cc1cccc(N2CC(C(=O)Nc3nnc(SCc4ccccn4)s3)CC2=O)c1 (stereo unspecified)	BAZ2B inh inconclusive, Sfp inh inconclusive, G9a block 10µM
CC(C)C(CCNCc1ccccn1)c1ccc(Cl)cc1 (stereo unspecified)	JMJD2A Tudor 20µM, BAZ2B inh 50.1µM, G9a block inconclusive (no result: TDP1 block)
O=C(NCc1ccco1)c1cc(-c2ccccn2)nc2ccccc12	G9a block 79µM
Cc1ccc(C)c(-n2c(SCC(=O)N3CCCC3)nnc2-c2ccccn2)c1	JMJD2A Tudor inconclusive, BAZ2B inh 31.6µM
Clc1ccc(-c2c[n+]3c(n2-c2ccccc2)SCC3)cc1	G9a block 56µM
O=C(COc1ccccc1)Nc1ccc(S(=O)(=O)NCc2ccco2)cc1	JMJD2A Tudor 50µM, BAZ2B inh inconclusive, G9a block 50µM
O=C(CC1C(=O)NCCN1Cc1cccc(F)c1)NCCCCCN1CCOCC1 (stereo unspecified)	G9a block 70.8µM
O=C(Nc1nnc(S(=O)(=O)N2CCCCC2)s1)c1ccccc1Br	none
CCC1(C)Cc2ccccc2/C(=C/C(=O)N2CCCCC2)N1 (stereo unspecified)	JMJD2A Tudor inconclusive, BAZ2B inh inconclusive, G9a block 39.8µM
Cc1ccc(Cl)c(OCC(=O)Nc2sc(C)c(C)c2C#N)c1	G9a block 45µM
CCCc1nn2c(=O)cc(COC(=O)c3cccc(NC(=O)COc4ccccc4C)c3)nc2s1	none (no result: Sfp inh)

Screening results as filed in PubChem.
